Results as given in PubChem BioAssay (EPA / NIEHS).
“And” between values parts separate entries of the source, which are not always exact repeats. Equal entries are not always repeated. Records with an inconclusive call do not appear. A structure can be active in one record and inactive in another. The source made the active and inactive calls. The calls were made as follows, unless noted: active = hit-call score of the fitted dose curve at least 0.9, where 1 is the maximum; inactive = score below 0.9. Peptide text beside a SMILES is read from it.

Legend:
[1] = CCTE_Shafer_MEA_acute_LDH: CCTE's Lactate Dehydrogenase Assay for Cytotoxicity in the Neural Acute Assay, Shafer Lab (AID 2284086; active = hit-call score of the fitted dose curve at least 0.9, where 1 is the maximum;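 also: active means LDH release rises above DMSO vehicle level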)
Procedure, shortened: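 Medium collected from MEA wells of primary rat cortical cultures (DIV 13 or 15) immediately after 40 min chemical exposure is assayed spectrophotometrically for lactate dehydrogenase activity. Endpoint fitted in positive direction versus DMSO.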

[2] = CCTE_Shafer_MEA_acute_AB: CCTE's Alamar Blue Assay for Cytotoxicity in the Neural Acute Assay, Shafer Lab (AID 2284069; active = hit-call score of the fitted dose curve at least 0.9, where 1 is the maximum;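 also: active compounds lower the viability signal compared with DMSO wells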)
Procedure, shortened: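 Resazurin reduction (CellTiter Blue, 1:6 in fresh medium) read at ex 544/em 590 nm marks viability loss relative to DMSO. Cells: primary rat cortical neuron networks on microelectrode arrays, treated after baseline recording at 13 or 15 days in vitro.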

[3] = system: DIO2 (gene 1734); assay: CCTE_GLTED_hDIO2: CCTE's human Deiodinase 2 (DIO2) Inhibition Assay, Great Lakes Toxicology and Ecology Division (GLTED) Lab (AID 2284050; active = hit-call score of the fitted dose curve at least 0.9, where 1 is the maximum)
Procedure, shortened: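 Inhibition is judged by reduced iodide release: uninhibited human DIO2 frees iodide from substrate over 3 h, measured afterward by Sandell-Kolthoff colorimetry. Iodinated chemicals or nitrite, iron and thiocyanate may interfere.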

[4] = system: DIO3 (gene 1735); assay: CCTE_GLTED_hDIO3: CCTE's human Deiodinase 3 (DIO3) Inhibition Assay, Great Lakes Toxicology and Ecology Division (GLTED) Lab (AID 2284055; active = hit-call score of the fitted dose curve at least 0.9, where 1 is the maximum;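 also: potency is for inhibition seen as loss of released iodide signal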)
Procedure, shortened: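 Human type 3 deiodinase, expressed via adenovirus system, was exposed to test chemicals for 3 hours in a cell-free format. Released iodide was then determined spectrophotometrically by Sandell-Kolthoff; plates ran in triplicate.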

[5] = CCTE_Shafer_MEA_dev_inter_network_spike_interval_mean: CCTE's Neural Network Formation Assay for Mean Inter-network Spike Interval, Shafer Lab (AID 2284047)
Procedure, shortened: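 Mean time between consecutive network-spike peaks, recorded extracellularly (adaptive spike detection) on DIV 5, 7, 9 and 12, summarized as trapezoidal AUC. Rat cortical cultures on MEAs dosed continuously days 0–12, re-dosed at feeds; loss-of-signal fit relative to DMSO.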

[6] = CCTE_Shafer_MEA_dev_network_spike_number: CCTE's Neural Network Formation Assay for Number of Network Spikes, Shafer Lab (AID 2284048);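 also: synchronized bursts across electrodes counted on days 5 7 9 12 and integrated as AUC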;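 as to AC50: fit as a loss of signal meaning fewer network spikes than DMSO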
Procedure, shortened: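 Rat cortical primary cultures on 48-well MEA (16 electrodes/well); continuous exposure DIV 0–12, full medium and treatment exchange DIV 5, 9. Readout: network spike count, AxIS adaptive detection, recordings DIV 5/7/9/12 collapsed to AUC; loss-of-signal fit, DMSO baseline.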

[7] = CCTE_Shafer_MEA_dev_network_spike_peak: CCTE's Neural Network Formation Assay for Mean Number of Electrodes in Network Spike, Shafer Lab (AID 2284049);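 as to AC50: fitted for loss of signal meaning fewer electrodes in network spikes than DMSO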
Procedure, shortened: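 Network-spike peak electrode count from recordings on days 5, 7, 9 and 12 was combined as trapezoidal area under the curve. Rat cortical cultures were treated continuously from plating, with compound renewed at each feed (DIV 5, 9); fits versus DMSO.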

[8] = CCTE_Shafer_MEA_dev_spike_duration_mean: CCTE's Neural Network Formation Assay for Mean Spike Duration, Shafer Lab (AID 2284051);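 also: mean network spike duration pooled as area under curve over DIV 5 to 12 recordings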;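 as to AC50: potency for a decrease in mean network spike duration versus DMSO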
Procedure, shortened: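 Spontaneous activity was recorded on days 5, 7, 9 and 12 from rat cortical cultures grown on microelectrode arrays and dosed continuously from day 0, with media and compound renewed after the DIV 5 and 9 recordings. Network-spike duration was collapsed by area under the curve.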

[9] = CCTE_Shafer_MEA_dev_network_spike_duration_std: CCTE's Neural Network Formation Assay for Standard Deviation of Network Spike Duration, Shafer Lab (AID 2284052);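 also: hits are decreases in network spike duration SD versus DMSO vehicle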
Procedure, shortened: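 Network spike duration variability was collapsed across recordings on days 5, 7, 9 and 12 by trapezoidal area-under-curve and fitted downward against DMSO. Cultures were rat cortical neurons on PEI-coated MEA plates, dosed continuously from plating, refed with compound DIV 5/9.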

[10] = CCTE_Shafer_MEA_dev_per_network_spike_spike_number_mean: CCTE's Neural Network Formation Assay for Mean Number of Spikes in a Network Spike, Shafer Lab (AID 2284053);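 as to AC50: fitted as decrease in spikes per network spike relative to DMSO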
Procedure, shortened: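 Mean spike count within each network spike, taken in a 0.05 s window at its peak, was recorded on days 5, 7, 9 and 12 and integrated as trapezoidal area under the curve. Rat cortical cultures on MEA plates received continuous compound from day 0, refreshed at medium changes on DIV 5 and 9.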

[11] = CCTE_Shafer_MEA_dev_per_network_spike_spike_percent: CCTE's Neural Network Formation Assay for Percent of Spikes in a Network Spike, Shafer Lab (AID 2284054)
Procedure, shortened: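 Read-out: percent of spikes falling in a 0.05 s window at network-spike peak, from spontaneous MEA recordings on days 5, 7, 9 and 12; trapezoidal AUC; loss of signal versus DMSO. Rat cortical cultures, compound present throughout.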

[12] = CCTE_Shafer_MEA_dev_LDH: CCTE's Lactate Dehydrogenase Assay for Cytotoxicity in the Neural Network Formation Assay, Shafer Lab (AID 2284068; active = hit-call score of the fitted dose curve at least 0.9, where 1 is the maximum;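 also: exposure for twelve days from plating with re-dosing on DIV 5 and 9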)
Procedure, shortened: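 Primary rat cortical neurons were cultured on PEI-coated MEA plates and exposed from plating through day 12, with compound renewed at medium changes on DIV 5 and 9. LDH activity was read spectrophotometrically; loss of signal versus DMSO indicates reduced viability.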

[13] = CCTE_Shafer_MEA_dev_AB: CCTE's Alamar Blue Assay for Cytotoxicity in the Neural Network Formation Assay, Shafer Lab (AID 2284083; active = hit-call score of the fitted dose curve at least 0.9, where 1 is the maximum;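 also: resazurin reduction fluorescence as viability of cultured neurons; twelve days of exposure from plating with re-dosing on DIV 5 and 9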)
Procedure, shortened: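 Resazurin fluorescence, relative to DMSO, gauges viability after twelve days of exposure that began at plating of rat cortical neurons (1.5 x 10^5 cells/well, 48-well MEA); treatment renewed with full medium exchange on DIV 5 and 9.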

[14] = CCTE_Shafer_MEA_dev_mutual_information_norm: CCTE's Neural Network Formation Assay for Mutual Information Normalization, Shafer Lab (AID 2284091);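 as to AC50: mutual information between electrodes summarised as area under curve across four recording days; potency is for a decrease in mutual information relative to DMSO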
Procedure, shortened: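 Neurons from rat cortex were seeded at 1.5 x 10^5 cells/well onto PEI-coated MEAs in a laminin drop, then exposed to compound from day 0 for twelve days. Network recordings on four days gave mutual information, summarised by AUC relative to DMSO.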

[15] = CCTE_Shafer_MEA_dev_correlation_coefficient_mean: CCTE's Neural Network Formation Assay for Mean Correlation Coefficient, Shafer Lab (AID 2284093);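 as to AC50: well mean pairwise spike train correlation integrated as AUC over recording days 5 to 12; potency fitted for loss of correlation relative to DMSO vehicle wells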
Procedure, shortened: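 Primary rat cortical neurons on PEI-coated 48-well MEA plates (16 electrodes/well) were exposed from plating day 0 through DIV12, with compound renewed at DIV5 and 9. Pairwise spike correlations were averaged per well; trapezoidal AUC across DIV5, 7, 9, 12.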

[16] = UKN2_HCS_IMR90_neural_migration: University of Konstanz (UKN) Leist Lab Neural Crest Cell Migration Assay in human induced IMR90 Pluripotent Stem Cells (UKN2) (AID 2284204); settings: actives raise or lower the signal
Procedure, shortened: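 Stopper-exclusion migration (cMINC), human iPSC-derived neural crest cells; N2-S + EGF/FGF; compound added 24 h post-stopper removal, 24 h exposure. Readout: calcein-AM/Hoechst 30 min, HCS fluorescence imaging; bidirectional fitting, DMSO baseline.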

[17] = IUF_NPC1b_proliferation_BrdU_72hr: Leibniz Research Institute for Environmental Medicine (IUF) 72-hour Neural Progenitor Cell Bromodeoxyuridine (BrdU) Proliferation Assay (NPC1b) (AID 2284207)
Procedure, shortened: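 Luminescent BrdU ELISA measured DNA synthesis during the last 16 h of a 72 h exposure of primary human neural progenitor spheres grown with EGF and FGF. Signal was fitted relative to DMSO controls.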

[18] = IUF_NPC1a_proliferation_area_72hr: Leibniz Research Institute for Environmental Medicine (IUF) 72-hour Neural Progenitor Cell Proliferation Area Assay (NPC1a) (AID 2284208)
Procedure, shortened: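 hNPC spheres (human fetal cortex, GW 16-19), one per poly-Hema U-bottom well; EGF+FGF medium; dosed day 0, no re-dosing; 72 h, 37C, 5% CO2; phase-contrast sphere area; DMSO = baseline; minus-GF = positive ctrl.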

[19] = IUF_NPC1_viability_72hr: Viability Assessment at 72 hours in the Leibniz Research Institute for Environmental Medicine (IUF) Neural Progenitor Cell Proliferation Assay (NPC1) (AID 2284209)
Procedure, shortened: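 Spheres of primary human neural progenitors were plated singly in proliferation medium and treated for 72 h. Mitochondrial reduction of resazurin was then measured by fluorescence and analysed against DMSO controls.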

[20] = CCTE_Mundy_HCI_Cortical_Synap_Neur_Matur_NeuriteSpotCountPerNeuriteLength: CCTE's Synaptogenesis and Neurite Maturation Assay in rat cortical cells for Neurite Spot Count per Neurite Length, Mundy Lab (AID 2284210)
Procedure, shortened: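 Read-out: synaptophysin puncta counted along MAP2-stained neurites, normalised to neurite length, by automated high-content imaging. Rat cortical cells; AraC DIV 5; chemical dosing DIV 7; termination DIV 12. DMSO baseline.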

Measured: AC50

Nc1nc(N)nc(-c2ccccc2)n1
inactive: [1]

c1ccc(Nc2cccc3ccccc23)cc1
inactive: [2] | [1]

CCCCCCCCCCCCc1ccc(O)cc1
active: [3] 69.7 µM | [4] 11.2 µM

CCCC(C)C(=O)OCC (stereo not given)
inactive: [1]

C/C=C/C=C/CCCCCCCO
active: [3] 19.9 µM | [4] 16.4 µM

O=c1c(O)c(-c2ccc(O)cc2O)oc2cc(O)cc(O)c12
active: [3] 55.4 µM | [4] 33.5 µM

CC1(C)CC(O)CC(C)(C)N1[O]
inactive: [1]

CC(CCC(=O)O)(c1ccc(O)cc1)c1ccc(O)cc1
inactive: [2] | [1]

CCCCNS(=O)(=O)c1ccccc1
active: [7] 78.5 µM | [8] 50.5 µM | [17] 11.9 µM
not listed: [1] | [2] | [3] | [4]
inactive: all other assays above

O=C(O)c1cc(O)c2ccccc2c1O
active: [3] 51 µM | [4] 54.1 µM

Cc1c(C(=O)c2c[nH]n(C)c2=O)ccc(S(C)(=O)=O)c1C1=NOCC1
not listed: [3] | [4] | [12] | [16]
inactive: all other assays above

Cc1noc(NS(=O)(=O)c2ccc(N)cc2)c1C
not listed: [1] | [2] | [3] | [4] | [16] | [17] | [18] | [19]
inactive: all other assays above

CC(C)C(=O)OCCc1ccccc1
inactive: [1]

Oc1ccccc1Cc1ccccc1O
inactive: [1]

CCCCC/C=C\C/C=C\CCCCCCCC(=O)O
active: [3] 36.8 µM | [4] 16.9 µM

C[N+](C)(C)CCCNS(=O)(=O)C(F)(F)C(F)(F)C(F)(F)C(F)(F)C(F)(F)C(F)(F)C(F)(F)C(F)(F)F
active: [6] 1.43 µM | [7] 1.11 µM and 1.4 µM | [8] 2.58 µM | [10] 901 nM and 1.36 µM | [11] 2.55 µM | [12] 15 µM | [13] 15 µM and 7.64 µM | [14] 906 nM and 914 nM | [15] 4.2 µM
inactive: [5] | [6] | [8] | [9] | [11] | [15]

CCCCCCCCCCCC(=O)N(C)CC(=O)O
inactive: [1]

CCCCCCCOC(=O)c1ccc(O)cc1
active: [3] 106 µM | [4] 80.8 µM

C1CNCCN1
inactive: [2]

Nc1cccc(N)n1
inactive: [2] | [1]

COC(=O)[C@H](Cc1ccccc1)NC(=O)[C@@H](N)CC(=O)O (H-Asp-Phe-OMe)
not listed: [2] | [3] | [4] | [16] | [17] | [18] | [19]
inactive: all other assays above

CCCCCCCCCCCCCCCCCCOS(=O)(=O)O
active: [3] 40.6 µM | [4] 3.04 µM

CC/C=C\CCOC(=O)c1ccccc1O
inactive: [1]
